Source: PubChem BioAssay AID1259309 (ICCB-Longwood Screening Facility, Harvard Medical School, 2017)
Several values for one entry are separate records, joined by “and”; a condition that tells them apart may be missing. Equal values may be shown once. The campaign covered roughly 330,000 compounds. About 1,800 (0.55%) were called active. The full list was thinned out, with actives kept by preference. Unmarked numbers belong to inactive results. Cut-off read from the data, not from the text of the source: active = growth inhibition above about 68%; inactive = the rest.

Assay: growth inhibition of ugtP-null S. aureus, primary screen, RN4220 ugtP deletion, OD600 (AID 1259309);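 note: plate controls were untreated wells for no effect and antibiotic for full effect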
Details: 16 h, hits give high values

SMILES | growth inhibition
Cc1ccc(NCC(=O)NN=Cc2ccc([N+](=O)[O-])o2)cc1 | 26.7%
Cc1cc(C)cc(C(=O)NC2C(=O)N3C(C(=O)O)=C(CSc4nnc(C)s4)CSC23)c1 (centres undefined) | 100% (active)
Cc1ccc(C)c(NC(=O)c2cc(-c3cc(C)cc(C)c3O)n[nH]2)c1 | 99.5% (active)
COc1ccc(-c2cnnc(NN=Cc3ccc(OC)c(OC)c3)n2)cc1 | -0.988%
OCCC1CC(O)C(O)[C@]2(OCCCc3ccccc32)O1 (some centres undefined) | 4.16% and 2.75%
CCN(CC)c1ccc(C=NNC(=O)c2c[nH]c3ccccc23)cc1 | -5.72%
NC(=O)C(=Cc1ccccc1)NC(=O)C=Cc1ccccc1 | -1.58%
COc1cc(C=NNC(=O)CC#N)ccc1Oc1nc(Cl)ncc1F | -1.11%
COC(=O)c1ccc(-c2c(-c3ccccc3)ncc3cc(OC)c(OC)cc23)cc1 | 97.6% (active)
O=C(NN=C/C=C/c1ccco1)c1cccnc1 | -1.13%
CCCCCCCCCCCCN1CC(=CC(=O)OCC)c2cc(C(F)(F)F)ccc2S1(=O)=O | 2.79%
CCn1c2c(c3ccc(OC)cc31)CCCC2=O | 95.9% (active)
CC(C)(C)OC(=O)C1=C(CO)CS[C@@H]2[C@H](NC(=O)Cc3ccccc3)C(=O)N12 | 101% (active)
Cc1ccc(C=NNC(=O)c2ccc(C(=O)NN=Cc3ccc(C)s3)o2)s1 | -0.554%
COc1ccc(-c2cc3ncccc3cn2)cc1 | 7.34%
c1ccc2c(CNn3cnnc3)cccc2c1 | 4.79%
O=C(C=Cc1ccccc1Cl)Nc1ccncc1 | -22.9%
N#Cc1nc(-c2ccc(OCc3ccccc3)cc2)oc1NCCCN1CCOCC1 | 85.2% (active)
Cc1c(N2C(=O)CSC2=NN=Cc2ccccc2O)c(=O)n(-c2ccccc2)n1C | 7.58%
CC(=NNc1cccc(C(=O)O)c1)c1cc2ccccc2o1 | 5.08%

SMILES | growth inhibition
COc1ccc(C=NNC(=O)CCc2n[nH]c(=O)[nH]c2=O)cc1OC | -0.0548%
O=[N+]([O-])c1cc(C=NNC(=Nc2ccccn2)c2ccccn2)ccc1O | 66.8%
O=C(CSc1nc2ccccc2c(=O)n1-c1ccc(F)cc1)NC1CC1 | 2.6%
COc1cc(C=NNC(=S)NCCN2CCOCC2)ccc1O | 11.5%
O=C(O)c1ccc(NC(=NS(=O)(=O)c2ccc(Cl)cc2)c2ccccc2)cc1 | 4.64%
ON=Cc1ccc(OCc2ccccc2)c(Br)c1 | 1.91%
COc1ccc(CCNC(=O)C(Sc2ccccn2)c2ccccc2)cc1OC (centres undefined) | 9.85%
O=C(CN1CCCCCC1)Nc1ccc(Br)cc1[N+](=O)[O-] | 5.98%
FC(F)(F)c1cccc(NC(=S)Nc2cccc(Cl)c2)c1 | 93.1% (active)
Cc1ccccc1C(=O)ON=C(N)c1ccncc1 | 6.35%
Nc1scc[n+]1Cc1cccc2cccnc12 | 3.29%
OCCNc1nc(Nc2ccc(Cl)c(Cl)c2)nc2ccccc12 | -40.3%
CC(=NNC(=O)c1ccncc1)c1ccc(NC(=O)c2ccc(Cl)cc2Cl)cc1 | -4.36%
CC(=NNC(=O)C1CC1c1ccccc1)c1cccs1 (centres undefined) | 3.01%
O=C1/C(=C/c2cccs2)CCC1C1CCCC1 (centres undefined) | 8.34%
CCOC1OC(C(=O)N2CCN(Cc3ccc4c(c3)OCO4)CC2)=CC(c2cn(C(C)=O)c3ccccc23)C1CCCO (centres undefined) | -12.6% and 8.11%
CCCCN1C(=N)N(C(C)CN2CCCC2CN2C(N)=NCC2Cc2ccccc2)CC1C(C)CC (centres undefined) | 2.45%
Nc1nonc1C(=O)NN=Cc1ccc([N+](=O)[O-])o1 | 70.5%
CN1CCN(N=Cc2ccc(-c3ccc([N+](=O)[O-])cc3Cl)o2)CC1 | 3.66%
Cc1ccccc1C=Nn1c(C2CCCCC2)n[nH]c1=S | -0.971%

SMILES | growth inhibition
Cc1ccc(C(=O)NNC(=O)C(C)Oc2ccc3ccccc3c2)o1 (centres undefined) | 8%
CCC1=C(OC(=O)N(CC)CC)N2C(=O)OC(=NCC3CC3)[C@]2(Cc2ccccc2)C2C1=CCC1C(=O)N(CC(=O)OC)C(=O)C12 (some centres undefined) | 5.55%
O=C(O)C(c1ccccc1)N1C(=O)/C(=C\c2ccc(-c3cccc(Cl)c3)o2)SC1=S (centres undefined) | 95.7% (active)
COc1ccc2sc(-c3ccc(S(C)(=O)=O)cc3)c(C#Cc3cncn3C)c2c1 | -24.1%
COc1cccc(-c2cnc(OC(C)(C)C)nc2OC(C)(C)C)c1 | 99.2% (active)
CC1CCCC(C)N1N=Cc1ccc([N+](=O)[O-])cc1 (centres undefined) | 18%
O=S(=O)(c1ccccc1)c1nc(-c2ccccc2)oc1NCCCN1CCOCC1 | 2.69%
N#CC1=C(SCc2ccc(C#N)cc2)N=C(N)C(c2nc(-c3ccccc3)cs2)C12CCCCC2 (centres undefined) | 92.2% (active)
COc1ccc(-c2nnc(NC(=O)CS(=O)(=O)c3ccc(Cl)cc3)o2)c(OC)c1 | 46.4%
CC(C)C(=NNc1ccccc1[N+](=O)[O-])c1ccccc1 | 42.3%
Cc1cc(N=Nc2ccc3ccccc3c2)ccc1O | 100% (active)
Cc1cc(SCC(=O)NN=Cc2ccc(O)c(O)c2)nc2ccccc12 | -2.24%
CN(Cc1c(C(=O)NN=Cc2cccc(F)c2)nnn1-c1nonc1N)c1ccccc1 | 0.685%
CCN(CC)Cc1c(C(=O)NN=Cc2ccncc2)nnn1-c1nonc1N | 4.89%
O=C(NC(=S)Nc1ccc(S(=O)(=O)Nc2ncccn2)cc1)c1cccc(Br)c1 | -8.14%
O=S(=O)(C=Cc1ccccc1)N1CCN(c2nc(-c3cccnc3)nc3ccccc23)CC1 | -1.02%
CCOc1ccc2c(c1)C(c1ccc(C)cc1)=NNC(c1ccc(C)cc1)=N2 | 10.8%
CC(C)(C)c1cc(C(=O)NN=Cc2ccccn2)n[nH]1 | 4.75%
CC(C)CCn1c(=O)c(C(=O)NN=Cc2cccc(F)c2)c(O)c2ccccc21 | 99% (active)
